Reference: PubChem BioAssay AID1527 (The Scripps Research Institute Molecular Screening Center, 2009)
Screen size: about 290,000 compounds; about 2,600 (0.9%) were called active. The list comes from a sample in which actives are over-represented; it also holds similar structures and randomly drawn compounds. Unmarked numbers belong to inactive results.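 The calls were made as follows: active = inhibition above the mean of all tested compounds plus 3 SD, cutoff set per screening run (cut at about 7.5% in these data); inactive = the rest.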

Test system: VIM-2 metallo-beta-lactamase (Pseudomonas aeruginosa)
Assay: VIM-2 metallo-beta-lactamase inhibitors, primary screen, biochemical, epi-absorbance readout, Pseudomonas aeruginosa enzyme (AID 1527);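 also: red hydrolysis product quenches plate fluorescence so inhibitors raise well fluorescence; 0% = enzyme with DMSO and 100% = DMSO without enzyme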
Conditions: purified VIM-2, nitrocefin hydrolysis, epi-absorbance fluorescence; at 5.6 µM; hits give high values

SMILES	inhibition
Cc1ccc(S(=O)(=O)c2nc(-c3cccs3)oc2NCc2cccnc2)cc1	-1.14%
CS(=O)(=O)N1CCCC(C(=O)Nc2ccccc2C(F)(F)F)C1 (stereo not given)	-0.2%
CCOC(=O)C1(Cc2ccccc2C)CCCN(S(C)(=O)=O)C1 (stereo not given)	2.72%
O=C(O)CCCn1c(=O)c2cccn2c2ccc(F)cc21	-1.43%
Cc1noc(C)c1CSCC(=O)N(CCC(C)C)c1c(N)n(Cc2ccccc2)c(=O)[nH]c1=O	-3.06%
O=C(/C=C/c1cccc(C(F)(F)F)c1)N1CCN(c2ccccn2)CC1	-1.71%
CC(=O)NC(CC(=O)Nc1cccc(S(=O)(=O)N2CCCC2)c1)c1ccccc1 (stereo not given)	-3.12%
O=C(C1CCN(S(=O)(=O)c2ccc(Br)s2)CC1)N1CCN(c2ccccc2)CC1	-3.44%
Cc1ccccc1NC(=S)NC(=O)Cc1ccc(Cl)cc1	-0.97%
O=C1N=C(N2CCCC2)S/C1=C\c1cccc(Br)c1	-0.86%
Cc1ccn2c(c1)nc(=O)c1cc(S(=O)(=O)N3CCC(C)CC3)ccc12	3.01%
CCCc1[nH]nc2c1C(c1c(C)nn(-c3ccccc3)c1Cl)C(C#N)=C(N)O2 (stereo not given)	-2.17%
O=C(NCCCN1CCOCC1)c1ccccc1NS(=O)(=O)c1ccc(Br)cc1	-2.82%
Cc1cccnc1CC(C)NC(=O)c1cc(COc2cncc(Cl)c2)on1 (stereo not given)	-1.87%
COCCCn1c(SCC(=O)NC2CCCC2)nnc1-c1ccccc1	-3.05%
Cc1ccc(NC(=O)C2CC2c2ccccc2)cc1 (stereo not given)	-1.58%
CCN(CC)c1ccc(NC(=O)CCc2nnc3ccc(N4CCCCC4)nn23)c(C)c1	-1.16%
COc1cc(NC(=O)CCNC(=O)Cn2ccc3ccccc3c2=O)cc(OC)c1OC	-1.82%
Cc1c(C)c2c(OCC(=O)N[C@@H](C(=O)O)c3ccccc3)cc3c(c2oc1=O)CCC(C)(C)O3	10.8% (active)
COc1ccc(-c2nn(C)c(=O)c3ccccc23)cc1CNC(=O)C1CCCCC1	8.72% (active)

SMILES	inhibition
CCCc1nn2c(=O)cc(CSCC(=O)Nc3cccc(C)c3)nc2s1	0.24%
Cn1c(-c2sc3cc(C(F)(F)F)cnc3c2-c2ccccc2)n[nH]c1=S	-7.11%
Cc1cc(OCCCN2CCN(Cc3ccccc3)CC2)ccc1[N+](=O)[O-]	8.13% (active)
CC1CN(S(=O)(=O)c2ccc(C(=O)Nc3sccc3C(N)=O)cc2)CC(C)O1 (stereo not given)	-1.24%
Fc1ccc(Br)cc1/C=N/n1cnnc1	1.26%
COc1ccc(S(=O)(=O)N2CCN(C)CC2)c(C)c1	1.39%
Cc1ccc(Oc2ccc3c(c2)C(=O)N(c2cccc4cccnc24)C3=O)cc1	30.9% (active)
NC(=O)C1CCN(C(=O)COc2ccc3c4c(c(=O)oc3c2)CCC4)CC1	14.1% (active)
Cc1ccc2nc3n(c(=O)c2c1)CCC3	-2.8%
COc1ccccc1C(=O)NNC(=O)CCN1C(=O)/C(=C\c2ccccc2)SC1=S	-3.54%
Cc1cc(=O)oc(C)c1C(=O)NCCN(C)Cc1ccccc1	-1.11%
Cn1c(C(=O)NCCc2ccsc2)cc2c(=O)n(C)c3ccccc3c21	4.63%
CCS(=O)(=O)N1CCC(N2CCN(c3ccccc3)CC2)CC1	-1.31%
O=C(Nc1ccc(S(=O)(=O)N2CCCCC2)cc1)c1cnccn1	-1.24%
COc1ccccc1/C=N\Nc1cc(C)nc(-n2nc(C)cc2C)n1	-5.24%
Cc1ccccc1-n1nc(C)c2cc(C(=O)NC3CC3)sc21	-1.43%
OCCN1CCN(c2nnc(-c3ccccc3)c3ccccc23)CC1	1.21%
Cc1ccccc1NC(=O)C1CCN(C(=O)NC2CCCCC2)CC1	-1.56%
Cc1ccccc1OCCOc1ccc([N+](=O)[O-])cc1/C=N/n1cnnc1	-0.56%
NC(N)=Nc1nc(-c2ccccc2)c2cc(Cl)ccc2n1	9.54% (active)

SMILES	inhibition
CCOc1cccc(-c2nn3c(-c4ccccn4)nnc3s2)c1	1.31%
Cc1ccc(N/N=C2\COC(C)(C)CC2=O)cc1	-2.64%
Cc1ccccc1N1CCN(CCCN2C(=O)C3CCCCN3C2=O)CC1 (stereo not given)	0.15%
Cc1cc(OCC(=O)NC2CCN(C)CC2)ccc1[N+](=O)[O-]	9.4% (active)
Cc1cc2c(cc1C)N(Cc1ccccc1)C1=NCCCN12	8.88% (active)
Cc1ccc(NC(=O)c2cccnc2C(=O)Nc2ccc(C)cc2)cc1	-0.75%
COc1ccc(CC(=O)N/N=C(\C)c2ccccn2)cc1	-3.47%
CN(Cc1ccccn1)Cc1nc(-c2ccc(Cl)cc2)no1	-2.91%
CCC(NC(=O)c1cc(COc2ccc(F)c(F)c2)on1)c1ccncc1 (stereo not given)	1.14%
O=S(=O)(NC1CCCCC1N1CCCCC1)c1ccc(Cl)cc1 (stereo not given)	-1.53%
CN(C)c1ccnc2sc(C(=O)c3ccccc3)c(N)c12	-2.05%
CN1CCN(c2nc(Nc3ccc(O)cc3)nc3ccccc23)CC1	12.2% (active)
O=C(Nc1nnc(C2CC2)s1)c1cc(Cl)sc1Cl	-3.26%
Nc1cccc2c1C(=O)N(Cc1nnc(-c3ccccc3Br)o1)C2=O	13.6% (active)
CCOCCCNc1c(CC)c(C)c(C#N)c2nc3ccccc3n12	12.7% (active)
CCN1CCN(c2ccc(NC(=O)c3cnccn3)cc2)CC1	11.1% (active)
O=C(O)c1ccc2c3c(cccc13)C(=O)N(OS(=O)(=O)c1ccccc1)C2=O	0.17%
CCCc1ccc(OCCNC(=O)c2ccco2)cc1	33.4% (active)
O=C1/C(=C/c2ccc3c(c2)OCO3)Oc2cc(OCC(=O)N3CC(O)C[C@H]3C(=O)O)ccc21 (stereo not given in full)	-0.7%
CCN1CCN(CCNC(=O)c2ccc3c(c2)NC(=O)/C(=C\c2ccc(OC)c(OC)c2)S3)CC1	23.2% (active)
